Assay results from the supplement of paper PMC11732987, “Enantioselective OTUD7B fragment discovery through chemoproteomics screening and high-throughput optimisation” (Communications Chemistry, 2025).

Legend:
Assay in all cases: log2 ratio of Biotin-Ahx-Ub-VS probe labelling (fragment/DMSO); higher = less target engagement (more negative = stronger competition), active = hit call of the paper (q ≤ 0.05, log2 ratio ≤ -1)
Conditions in all cases: compound concentration: 200 uM; treatment time: 3 h
USP34 = USP34 (UniProt Q70CQ2)
Sequence of USP34 (Q70CQ2 whole entry, the tested form may be a part): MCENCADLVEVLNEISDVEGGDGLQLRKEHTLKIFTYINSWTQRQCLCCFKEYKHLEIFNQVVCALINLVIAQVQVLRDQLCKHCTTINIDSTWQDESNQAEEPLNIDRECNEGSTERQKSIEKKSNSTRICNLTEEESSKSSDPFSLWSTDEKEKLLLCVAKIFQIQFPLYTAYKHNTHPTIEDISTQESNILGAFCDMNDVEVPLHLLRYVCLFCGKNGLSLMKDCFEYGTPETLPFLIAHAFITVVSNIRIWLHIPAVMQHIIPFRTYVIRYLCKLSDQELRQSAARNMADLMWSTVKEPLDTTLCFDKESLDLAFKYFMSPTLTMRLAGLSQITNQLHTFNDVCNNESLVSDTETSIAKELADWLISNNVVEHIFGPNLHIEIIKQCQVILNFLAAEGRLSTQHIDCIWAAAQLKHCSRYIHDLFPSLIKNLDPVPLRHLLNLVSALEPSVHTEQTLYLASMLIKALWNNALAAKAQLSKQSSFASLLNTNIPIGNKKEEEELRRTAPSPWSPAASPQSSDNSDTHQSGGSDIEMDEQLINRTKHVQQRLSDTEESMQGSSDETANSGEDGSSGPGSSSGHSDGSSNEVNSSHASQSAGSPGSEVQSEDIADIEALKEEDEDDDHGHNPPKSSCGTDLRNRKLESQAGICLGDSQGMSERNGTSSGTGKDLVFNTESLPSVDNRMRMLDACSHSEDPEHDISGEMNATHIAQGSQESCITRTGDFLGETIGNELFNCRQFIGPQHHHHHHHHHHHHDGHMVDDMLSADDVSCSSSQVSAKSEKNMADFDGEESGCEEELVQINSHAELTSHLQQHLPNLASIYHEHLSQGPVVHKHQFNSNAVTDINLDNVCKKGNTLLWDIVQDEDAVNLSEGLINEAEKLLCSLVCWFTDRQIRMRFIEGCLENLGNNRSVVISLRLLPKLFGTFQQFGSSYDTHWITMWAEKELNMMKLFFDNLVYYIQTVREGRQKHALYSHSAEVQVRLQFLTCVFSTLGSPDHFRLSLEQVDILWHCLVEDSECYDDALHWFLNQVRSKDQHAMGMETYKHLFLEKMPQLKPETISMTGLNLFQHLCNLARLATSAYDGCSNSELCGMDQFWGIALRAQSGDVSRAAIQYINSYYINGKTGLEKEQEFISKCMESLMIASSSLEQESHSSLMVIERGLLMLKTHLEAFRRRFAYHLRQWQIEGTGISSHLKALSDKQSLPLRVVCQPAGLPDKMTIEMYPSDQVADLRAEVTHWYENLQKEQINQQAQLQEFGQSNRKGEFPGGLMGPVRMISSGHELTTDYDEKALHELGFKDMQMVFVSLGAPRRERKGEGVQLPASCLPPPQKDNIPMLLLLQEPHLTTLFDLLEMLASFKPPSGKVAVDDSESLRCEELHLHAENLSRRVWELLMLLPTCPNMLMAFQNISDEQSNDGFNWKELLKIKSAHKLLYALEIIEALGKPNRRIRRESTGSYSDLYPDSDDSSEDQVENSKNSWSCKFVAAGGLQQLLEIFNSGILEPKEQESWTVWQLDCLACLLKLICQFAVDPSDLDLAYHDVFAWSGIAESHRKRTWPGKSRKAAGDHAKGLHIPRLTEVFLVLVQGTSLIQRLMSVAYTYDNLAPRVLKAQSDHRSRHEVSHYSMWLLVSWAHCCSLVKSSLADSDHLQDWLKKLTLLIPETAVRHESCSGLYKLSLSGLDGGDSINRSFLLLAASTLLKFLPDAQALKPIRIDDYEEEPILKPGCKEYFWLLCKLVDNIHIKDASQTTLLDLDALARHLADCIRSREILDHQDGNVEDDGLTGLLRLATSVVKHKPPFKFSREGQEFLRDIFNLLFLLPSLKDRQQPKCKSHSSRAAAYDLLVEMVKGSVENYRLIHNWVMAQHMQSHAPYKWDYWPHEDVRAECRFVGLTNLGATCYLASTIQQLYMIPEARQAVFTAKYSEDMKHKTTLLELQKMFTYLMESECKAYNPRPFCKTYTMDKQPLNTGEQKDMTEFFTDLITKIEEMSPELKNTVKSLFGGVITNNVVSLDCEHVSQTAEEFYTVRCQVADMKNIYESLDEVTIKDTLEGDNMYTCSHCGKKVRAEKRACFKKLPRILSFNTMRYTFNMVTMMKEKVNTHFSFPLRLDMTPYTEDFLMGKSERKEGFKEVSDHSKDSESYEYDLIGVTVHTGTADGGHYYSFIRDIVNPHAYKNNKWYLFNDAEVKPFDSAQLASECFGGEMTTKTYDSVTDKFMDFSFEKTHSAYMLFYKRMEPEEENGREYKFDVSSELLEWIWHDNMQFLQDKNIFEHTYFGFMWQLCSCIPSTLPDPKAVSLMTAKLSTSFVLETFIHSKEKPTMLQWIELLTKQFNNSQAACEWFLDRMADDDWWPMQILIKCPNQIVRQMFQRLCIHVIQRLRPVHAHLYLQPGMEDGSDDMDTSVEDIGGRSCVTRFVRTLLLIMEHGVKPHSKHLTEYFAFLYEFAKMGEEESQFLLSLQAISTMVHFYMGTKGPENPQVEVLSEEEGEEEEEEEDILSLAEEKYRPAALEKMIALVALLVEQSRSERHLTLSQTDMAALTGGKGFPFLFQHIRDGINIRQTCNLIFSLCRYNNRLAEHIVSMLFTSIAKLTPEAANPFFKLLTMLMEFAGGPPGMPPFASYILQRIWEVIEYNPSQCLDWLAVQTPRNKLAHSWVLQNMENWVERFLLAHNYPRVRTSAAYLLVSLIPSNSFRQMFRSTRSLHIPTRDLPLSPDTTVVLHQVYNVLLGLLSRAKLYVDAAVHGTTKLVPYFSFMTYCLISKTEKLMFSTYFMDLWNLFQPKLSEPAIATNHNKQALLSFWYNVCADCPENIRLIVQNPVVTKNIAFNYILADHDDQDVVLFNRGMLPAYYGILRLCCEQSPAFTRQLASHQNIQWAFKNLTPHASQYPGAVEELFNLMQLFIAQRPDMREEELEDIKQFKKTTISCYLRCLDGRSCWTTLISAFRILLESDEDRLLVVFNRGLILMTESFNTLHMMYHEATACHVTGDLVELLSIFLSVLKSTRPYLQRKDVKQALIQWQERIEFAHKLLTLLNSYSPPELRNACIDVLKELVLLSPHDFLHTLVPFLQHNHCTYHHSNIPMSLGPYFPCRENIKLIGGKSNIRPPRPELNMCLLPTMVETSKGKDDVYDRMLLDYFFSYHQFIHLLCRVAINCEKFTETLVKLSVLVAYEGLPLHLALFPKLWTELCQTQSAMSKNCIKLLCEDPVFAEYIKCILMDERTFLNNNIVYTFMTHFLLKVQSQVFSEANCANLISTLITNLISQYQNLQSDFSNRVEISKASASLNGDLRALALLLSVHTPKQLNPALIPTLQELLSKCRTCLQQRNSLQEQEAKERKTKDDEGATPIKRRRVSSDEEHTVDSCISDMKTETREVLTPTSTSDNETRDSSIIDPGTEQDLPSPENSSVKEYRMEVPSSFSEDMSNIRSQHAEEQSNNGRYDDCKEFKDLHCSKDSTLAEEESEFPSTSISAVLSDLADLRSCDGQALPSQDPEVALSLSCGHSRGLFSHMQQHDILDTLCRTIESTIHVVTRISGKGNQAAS
Outline: (§1)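 HEK293T lysate, 495 µg per sample in Tris/CHAPS/IGEPAL buffer with protease inhibitors, was treated in triplicate with fragment at 200 µM or vehicle for 3 h and then with Biotin-Ahx-Ub-VS at 0.5 µM final for 1 h. Labelled DUBs were NeutrAvidin-enriched, digested with LysC and trypsin, and run by diaPASEF LC-MS/MS. Spectronaut label-free quantities were global-median-normalised, and values are average log2 fragment/vehicle ratios by unpaired t-test on proteins with ≥2 unique peptides.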

USP36 = target: T1, USP36 (UniProt Q9P275)
T1 sequence (whole entry): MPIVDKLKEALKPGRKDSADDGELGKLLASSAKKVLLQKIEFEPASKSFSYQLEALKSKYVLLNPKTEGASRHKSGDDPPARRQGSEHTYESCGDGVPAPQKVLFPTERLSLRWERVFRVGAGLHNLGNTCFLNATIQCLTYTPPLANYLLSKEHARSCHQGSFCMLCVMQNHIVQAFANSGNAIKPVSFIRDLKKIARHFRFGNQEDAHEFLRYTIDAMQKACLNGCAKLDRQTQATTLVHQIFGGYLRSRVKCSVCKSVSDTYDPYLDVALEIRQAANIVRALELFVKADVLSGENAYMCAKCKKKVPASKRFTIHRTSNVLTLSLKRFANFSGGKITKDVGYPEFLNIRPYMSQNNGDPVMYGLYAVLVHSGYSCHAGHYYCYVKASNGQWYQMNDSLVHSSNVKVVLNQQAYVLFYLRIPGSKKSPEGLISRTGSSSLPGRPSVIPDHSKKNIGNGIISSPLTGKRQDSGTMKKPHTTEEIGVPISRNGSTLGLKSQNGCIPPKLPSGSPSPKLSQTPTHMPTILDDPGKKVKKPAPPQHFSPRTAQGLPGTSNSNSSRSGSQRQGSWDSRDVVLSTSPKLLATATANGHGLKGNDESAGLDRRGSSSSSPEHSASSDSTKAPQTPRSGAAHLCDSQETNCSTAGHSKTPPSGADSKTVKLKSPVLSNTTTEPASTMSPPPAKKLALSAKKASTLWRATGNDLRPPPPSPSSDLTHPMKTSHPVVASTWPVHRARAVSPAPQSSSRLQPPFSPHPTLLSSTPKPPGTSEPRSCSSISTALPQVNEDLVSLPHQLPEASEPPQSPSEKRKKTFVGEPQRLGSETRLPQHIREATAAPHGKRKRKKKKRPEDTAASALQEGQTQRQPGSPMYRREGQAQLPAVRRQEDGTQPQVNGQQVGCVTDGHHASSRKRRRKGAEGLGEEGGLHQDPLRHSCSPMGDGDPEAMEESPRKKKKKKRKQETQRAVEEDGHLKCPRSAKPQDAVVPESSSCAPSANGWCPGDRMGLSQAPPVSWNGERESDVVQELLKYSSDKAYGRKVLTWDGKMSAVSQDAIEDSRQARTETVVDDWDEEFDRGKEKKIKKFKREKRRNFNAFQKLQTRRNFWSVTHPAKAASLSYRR
Outline: as §1

USP38 = target: T2, USP38 (UniProt Q8NB14)
T2 sequence (whole entry): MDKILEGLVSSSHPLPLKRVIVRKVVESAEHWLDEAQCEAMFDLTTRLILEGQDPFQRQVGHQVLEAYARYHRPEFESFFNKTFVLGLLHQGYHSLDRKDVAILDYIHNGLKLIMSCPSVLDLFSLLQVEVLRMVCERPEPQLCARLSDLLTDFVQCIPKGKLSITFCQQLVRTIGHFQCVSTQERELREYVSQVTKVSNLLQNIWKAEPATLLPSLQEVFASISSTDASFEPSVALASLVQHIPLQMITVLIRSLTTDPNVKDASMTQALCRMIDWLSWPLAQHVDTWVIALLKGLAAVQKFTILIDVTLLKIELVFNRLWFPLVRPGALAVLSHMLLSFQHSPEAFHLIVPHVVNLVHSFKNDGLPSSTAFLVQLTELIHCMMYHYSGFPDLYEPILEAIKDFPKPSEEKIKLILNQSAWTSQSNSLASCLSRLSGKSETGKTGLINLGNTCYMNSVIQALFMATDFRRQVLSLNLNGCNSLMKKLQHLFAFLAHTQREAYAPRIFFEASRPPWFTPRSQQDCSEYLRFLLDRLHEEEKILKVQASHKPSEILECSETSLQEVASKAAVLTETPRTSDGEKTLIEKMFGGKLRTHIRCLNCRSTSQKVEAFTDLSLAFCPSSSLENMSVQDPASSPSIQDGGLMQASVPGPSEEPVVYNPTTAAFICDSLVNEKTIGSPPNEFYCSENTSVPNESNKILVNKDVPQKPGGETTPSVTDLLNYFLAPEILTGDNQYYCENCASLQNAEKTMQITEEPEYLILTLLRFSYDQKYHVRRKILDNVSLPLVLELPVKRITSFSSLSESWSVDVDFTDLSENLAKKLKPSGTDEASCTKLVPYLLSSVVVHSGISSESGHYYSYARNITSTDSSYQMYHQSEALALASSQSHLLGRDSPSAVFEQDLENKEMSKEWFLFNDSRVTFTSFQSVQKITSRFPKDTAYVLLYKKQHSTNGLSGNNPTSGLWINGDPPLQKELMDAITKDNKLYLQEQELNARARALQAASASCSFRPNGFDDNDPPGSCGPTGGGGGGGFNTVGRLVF
Outline: as §1

USP39 = target: T3, USP39 (UniProt Q53GS9)
T3 sequence (whole entry): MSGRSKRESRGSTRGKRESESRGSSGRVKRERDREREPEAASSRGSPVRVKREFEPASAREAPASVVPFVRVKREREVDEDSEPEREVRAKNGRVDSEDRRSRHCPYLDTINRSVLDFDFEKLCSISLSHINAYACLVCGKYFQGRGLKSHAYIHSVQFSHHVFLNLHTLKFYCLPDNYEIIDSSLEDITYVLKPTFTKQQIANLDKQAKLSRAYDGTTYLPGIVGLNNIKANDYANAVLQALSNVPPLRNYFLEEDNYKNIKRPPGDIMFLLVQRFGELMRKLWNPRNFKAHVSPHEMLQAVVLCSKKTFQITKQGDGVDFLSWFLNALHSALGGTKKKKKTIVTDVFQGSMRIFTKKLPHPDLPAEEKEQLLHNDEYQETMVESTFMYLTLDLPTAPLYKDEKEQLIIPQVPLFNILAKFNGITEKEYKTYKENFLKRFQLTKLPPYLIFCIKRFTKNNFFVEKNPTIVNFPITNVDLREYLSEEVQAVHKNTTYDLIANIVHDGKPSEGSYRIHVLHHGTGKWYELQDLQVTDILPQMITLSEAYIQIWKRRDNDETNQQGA
Outline: as §1

USP4 = target: T4, USP4 (UniProt Q13107)
T4 sequence (whole entry): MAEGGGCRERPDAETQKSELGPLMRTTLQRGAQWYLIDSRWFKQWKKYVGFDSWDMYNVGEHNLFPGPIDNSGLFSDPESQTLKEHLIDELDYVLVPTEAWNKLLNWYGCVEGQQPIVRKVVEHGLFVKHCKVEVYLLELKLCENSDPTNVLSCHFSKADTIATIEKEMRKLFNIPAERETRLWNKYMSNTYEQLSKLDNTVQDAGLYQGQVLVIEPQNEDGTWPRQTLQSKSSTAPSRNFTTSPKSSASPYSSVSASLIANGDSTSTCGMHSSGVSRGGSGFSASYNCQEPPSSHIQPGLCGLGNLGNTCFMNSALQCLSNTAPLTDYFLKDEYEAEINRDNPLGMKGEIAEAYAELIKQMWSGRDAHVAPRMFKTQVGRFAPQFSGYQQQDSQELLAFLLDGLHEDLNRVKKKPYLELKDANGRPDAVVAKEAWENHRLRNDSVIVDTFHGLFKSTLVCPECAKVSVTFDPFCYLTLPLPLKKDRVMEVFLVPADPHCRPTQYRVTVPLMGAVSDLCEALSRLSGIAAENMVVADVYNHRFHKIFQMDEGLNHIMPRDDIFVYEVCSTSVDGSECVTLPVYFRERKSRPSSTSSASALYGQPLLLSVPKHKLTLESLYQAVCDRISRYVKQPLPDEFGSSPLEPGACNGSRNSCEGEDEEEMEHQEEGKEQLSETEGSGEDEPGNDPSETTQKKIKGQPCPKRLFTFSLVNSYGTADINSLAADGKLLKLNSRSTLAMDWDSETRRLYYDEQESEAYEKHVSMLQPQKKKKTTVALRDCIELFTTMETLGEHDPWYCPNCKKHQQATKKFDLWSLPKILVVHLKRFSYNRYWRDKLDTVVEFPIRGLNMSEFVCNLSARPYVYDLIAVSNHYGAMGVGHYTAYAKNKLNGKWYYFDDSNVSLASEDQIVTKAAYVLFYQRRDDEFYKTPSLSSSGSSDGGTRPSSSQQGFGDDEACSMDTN
Outline: as §1

Measured: log2 ratio of Biotin-Ahx-Ub-VS probe labelling

O=C(CCl)N1CCC(c2noc3cc(F)ccc23)CC1
inactive: USP34 -0.276 | USP36 -0.165 | USP38 0.108 | USP39 0.43 | USP4 -0.235
